Measured values from a collection of fitness landscapes (doi:10.1126/science.1257360).
The full ranking holds about 140,000 sequences; the median of “enrichment ratio after two sorts for PhoP signalling” is about 0, and the highest 2% start at about 11. What follows is part of a selection rich in the highest values, with near analogues and random picks from the rest.

B1: PhoQ; a variant is named by its letters at X, in order, P23837 (parent)
chain: MKKLLRLFFPLSLRVRFLLATAAVVLVLSLAYGMVALIGYSVSFDKTTFRLLRGESNLFYTLAKWENNKLHVELPENIDKQSPTMTLIYDENGQLLWAQRDVPWLMKMIQPDWLKSNGFHEIEADVNDTSLLLSGDHSIQQQLQEVREDDDDAEMTHSVAVNVYPATSRMPKLTIVVVDTIPVELKSSYMVWSWFIYVLSANLLLVIPLLWVAAWWSLRPIEALAKEVRELEEHNRELLNPATTRELTSLVRNLNRLLKSERERYDKYRTTLTDLTHSLKTPLXXLQXXLRSLRSEKMSVSDAEPVMLEQISRISQQIGYYLHRASMRGGTLLSRELHPVAPLLDNLTSALNKVYQRKGVNISLDISPEISFVGEQNDFVEVMGNVLDNACKYCLEFVEISARQTDEHLYIVVEDDGPGIPLSKREVIFDRGQRVDTLRPGQGVGLAVAREITEQYEGKIVAGESMLGGARMEVIFGRQHSAPKDE

Variants of: B1
Assay: enrichment ratio after two sorts for PhoP signalling (ratio (wild type AVST 3.29)); higher = more functional
Conditions: with PhoP (E. coli)

Variant	enrichment ratio
DEAP	≤ 0.25
LAGN	≤ 0.25
GGLE	≤ 0.25
MLEW	≤ 0.25
NEHS	≤ 0.25
TEHS	18.1
TEHI	14.2
YYHY	≤ 0.25
TEHP	≤ 0.25
TEHY	11.4
TEHL	12.5
YYHL	≤ 0.25
TEHF	3.55
NEHY	≤ 0.25
NEHL	≤ 0.25
YYHS	≤ 0.25
PQEA	≤ 0.25
YVFQ	≤ 0.25
IQHV	≤ 0.25
PPCA	≤ 0.25
ETDW	≤ 0.25
TNTM	31.2
TNCL	0.276
MNTS	≤ 0.25

Variant	enrichment ratio
TNRM	≤ 0.25
MLTM	4.75
MNTC	≤ 0.25
MNTI	13.1
MNWM	4.81
MNTM	18.9
KHVC	≤ 0.25
QGRV	≤ 0.25
HNCH	≤ 0.25
VGDV	≤ 0.25
NEGH	≤ 0.25
SGIQ	11.9
SGGK	≤ 0.25
SGKA	≤ 0.25
SGMQ	15.4
SRIQ	≤ 0.25
SGHP	≤ 0.25
SGIE	≤ 0.25
SGGQ	14.9
SGSQ	12.9
TGMQ	≤ 0.25
SGGA	8.12
SGDS	≤ 0.25
AGYL	4.28

Variant	enrichment ratio
QKLN	≤ 0.25
QYFC	≤ 0.25
SGFQ	2.13
EDPV	≤ 0.25
PQAT	≤ 0.25
MAKL	≤ 0.25
PTML	≤ 0.25
TEML	28.6
HKML	≤ 0.25
FAML	6.33
MKML	≤ 0.25
NRML	≤ 0.25
MEML	12
MAML	25.7
VKML	≤ 0.25
VRML	≤ 0.25
TKML	19.2
SWHC	≤ 0.25
WHRD	≤ 0.25
PISS	≤ 0.25
LFSF	≤ 0.25
RFYN	≤ 0.25
DIQW	≤ 0.25
IIYH	≤ 0.25

Variant	enrichment ratio
MCML	17.5
MIWL	3.25
MIRL	≤ 0.25
MIML	14
MMML	≤ 0.25
MTML	4.85
KEPP	≤ 0.25
HSFC	≤ 0.25
TLKM	≤ 0.25
CNFF	≤ 0.25
QNDV	≤ 0.25
MGAM	14.1
MGTA	≤ 0.25
MGTM	13.6
MGTI	12.5
MFMM	≤ 0.25
MGDH	≤ 0.25
MGMM	37.6
HFMM	≤ 0.25
MGCK	3.89
MGTS	≤ 0.25
MGTH	≤ 0.25
MGTC	0.695
HMRE	≤ 0.25

Variant	enrichment ratio
WQTY	≤ 0.25
YKIG	≤ 0.25
VGNS	≤ 0.25
HWDL	≤ 0.25
SSRL	≤ 0.25
YEQT	≤ 0.25
LCHM	≤ 0.25
MVGN	10.6
IKTK	≤ 0.25
MGDM	≤ 0.25
MGWM	21
MGGM	9.49
LNTF	≤ 0.25
SLTF	12.2
KYTF	≤ 0.25
SSTF	7.3
KATF	≤ 0.25
NATF	≤ 0.25
SRTF	≤ 0.25
WLTF	≤ 0.25
SITF	11.8
SATF	11.2
LLTF	≤ 0.25
SNTF	12.1

Variant	enrichment ratio
LNWL	≤ 0.25
ERPG	≤ 0.25
NYCA	≤ 0.25
IDCL	≤ 0.25
VING	≤ 0.25
WSTV	≤ 0.25
SPQL	≤ 0.25
NVQL	≤ 0.25
MMQL	≤ 0.25
TVQL	16.7
TMQL	12.8
HAQL	≤ 0.25
TSQL	14
DWQL	≤ 0.25
KSQL	≤ 0.25
NMQL	≤ 0.25
LAQL	≤ 0.25
TQQL	11.6
NGLW	≤ 0.25
YAWN	≤ 0.25
QRCA	≤ 0.25
FANK	≤ 0.25
PWMR	≤ 0.25
YMPP	≤ 0.25

Variant	enrichment ratio
PLMP	≤ 0.25
FLRE	≤ 0.25
MFVW	≤ 0.25
LQNW	≤ 0.25
TKQL	23.2
NAQL	≤ 0.25
YAQL	≤ 0.25
MNQL	≤ 0.25
TLQL	13
KAQL	1.07
LNQL	≤ 0.25
TNQL	12.7
KLQL	≤ 0.25
WFHV	≤ 0.25
AFMF	≤ 0.25
WQHR	≤ 0.25
AKRK	≤ 0.25
TMEC	11.9
KMSL	≤ 0.25
DMEI	≤ 0.25
TMFV	0.532
TMSL	13.1
KMEI	≤ 0.25
TMEI	17.7

Variant	enrichment ratio
TMEV	25
NEEV	≤ 0.25
NEEC	≤ 0.25
NMSL	≤ 0.25
KMEC	≤ 0.25
IVWG	≤ 0.25
GKHD	≤ 0.25
RMMR	≤ 0.25
VNCL	4.33
RQDI	≤ 0.25
MCGY	≤ 0.25
MMHL	1.34
DMHL	≤ 0.25
TMWL	≤ 0.25
TMHL	11.6
TMGL	7.75
TMEL	15.3
HEGR	≤ 0.25
IMAF	≤ 0.25
LWKN	≤ 0.25
VRPW	≤ 0.25
HNFA	≤ 0.25
TPCH	≤ 0.25
VYYN	≤ 0.25

Variant	enrichment ratio
VLGI	≤ 0.25
SHCN	13.2
GLLN	≤ 0.25
CLCN	23.2
SHLN	2.15
CLLN	≤ 0.25
SLCN	11.5
THCN	4.64
ELCN	≤ 0.25
WLCN	≤ 0.25
GLCI	9.01
GLCN	12.8
STCN	8.56
VNQW	≤ 0.25
HNQK	≤ 0.25
YVDP	≤ 0.25
RGYW	≤ 0.25
TCKY	≤ 0.25
FSCN	≤ 0.25
NSCN	≤ 0.25
SILN	8.2
SVCN	19.4
SVLN	7.1
SICN	20.7

Variant	enrichment ratio
SVNL	≤ 0.25
SSCN	16.9
SSLN	6.84
TSCN	26.6
KYCN	≤ 0.25
KSCN	≤ 0.25
KIAC	≤ 0.25
GADV	≤ 0.25
GNVT	≤ 0.25
LQFF	≤ 0.25
YIPQ	≤ 0.25
LFCN	≤ 0.25
RNVA	≤ 0.25
IHQN	≤ 0.25
VDDC	≤ 0.25
DQCK	≤ 0.25
LVLE	≤ 0.25
VCCN	≤ 0.25
SQCN	10.1
SCCN	17.1
LVPD	≤ 0.25
TRFL	≤ 0.25
DSSW	≤ 0.25
EETG	3.69

Variant	enrichment ratio
MITR	≤ 0.25
SGYI	2.6
SGDY	≤ 0.25
SGWY	≤ 0.25
SGGY	22.8
SGNY	≤ 0.25
SGAY	15.2
MFNP	≤ 0.25
RNKF	≤ 0.25
KSCF	≤ 0.25
GSTI	12.2
GSHF	≤ 0.25
GSCF	11.5
GSWI	≤ 0.25
GSLY	7.32
MERP	≤ 0.25
VWLN	≤ 0.25
DNMN	≤ 0.25
ATLK	17
NAMK	≤ 0.25
AALK	12
AAAT	≤ 0.25
YTLK	≤ 0.25
AIMK	≤ 0.25

Variant	enrichment ratio
AALT	11.9
ATLA	9.51
KALK	≤ 0.25
AAMK	35.5
AALA	7.36
NALK	≤ 0.25
HSVK	≤ 0.25
TFLL	3.21
PAYK	≤ 0.25
PNPY	≤ 0.25
GVVL	1.14
FWES	≤ 0.25
MFHN	≤ 0.25
VGKH	≤ 0.25
KSNS	≤ 0.25
NSAT	≤ 0.25
TSNS	12.8
KSAT	≤ 0.25
KSNT	≤ 0.25
TSNW	≤ 0.25
TSAT	11.6
TSNY	8.01
TSNT	11.9
GLRK	≤ 0.25

Variant	enrichment ratio
FLKG	0.285
GCSH	≤ 0.25
AATM	0.767
RWIC	≤ 0.25
FLKL	≤ 0.25
GIVG	10.4
GNCS	7.94
GNCA	9.24
GICN	13.8
GICS	11.2
GICI	7.05
GICG	15.9
GNCG	≤ 0.25
GILN	10.6
GNCN	≤ 0.25
GICP	≤ 0.25
GICA	11.2
CLFS	≤ 0.25
